From PubChem BioAssay (NCATS) come the findings set out here.

Assay [1] can be described thus: NCATS anti-infectives library activity on HEK293 viability as a counter-qHTS vs the C. elegans viability qHTS (AID 1745854).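 Further: HEK293 cells exposed to compounds for 24 hr before the viability read.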 Put shortly: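 Cytotoxicity in human HEK293 cells is measured by ATP-dependent CellTiter-Glo luminescence following a 24 hr incubation with titrated library compounds at 37C. Top final concentration is 41.7 uM.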
On the technique in general: Quantitative high-throughput screening tests each substance at several concentrations.

Assay [2] concerns the target Glutathione peroxidase 1 (Homo sapiens) (UniProt P07203). Kind of assay: Primary qHTS Assay for Inhibitors of Recombinant Selenoprotein Glutathione Peroxidase 1 (GPX1) (AID 1845191). Further: nearly all actives have a fitted effect of over 65% in size. Further: potency means the concentration at half of the fitted maximal effect. In outline: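 Recombinant GPX1 (10 nM final) was preincubated with compound for 30 min at room temperature, then reacted with 1 mM GSH, 0.5 mM CHP, 0.5 mM NADPH and 100 nM glutathione reductase; NADPH fluorescence (340/450 nm) was read at 0 and 15 min.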

Assay [3] addresses Phospholipid hydroperoxide glutathione peroxidase GPX4 (Homo sapiens) (UniProt P36969). Kind of assay: Primary qHTS Assay for Inhibitors of Recombinant Selenoprotein Glutathione Peroxidase 4 (GPX4) (AID 1845192). Further: nearly all actives have a fitted effect of over 65% in size. In outline: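 GR-coupled readout: 100 nM GR, 1 mM GSH, 0.5 mM NADPH; NADPH fluorescence (ex 340/em 450 nm) read at t=0 and after 15 min RT. GPX4 200 nM, preincubated 30 min with compound; substrate 0.5 mM CHP.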

Records with an inconclusive call do not appear. A call without a number means that no potency is given here. Unmarked numbers belong to inactive results. Active and inactive are the calls of the source. The call rests on the fitted dose curve; in most records, active means well fitted curve in the direction sought with a large enough effect; inconclusive means small, poorly fitted or top-dose-only effect, or another doubt; inactive means no such curve, though single readings can be large; an effect the other way counts as inactive or inconclusive.

Phospholipid hydroperoxide glutathione peroxidase GPX4 (Homo sapiens), sequence (P36969 whole entry, looked up): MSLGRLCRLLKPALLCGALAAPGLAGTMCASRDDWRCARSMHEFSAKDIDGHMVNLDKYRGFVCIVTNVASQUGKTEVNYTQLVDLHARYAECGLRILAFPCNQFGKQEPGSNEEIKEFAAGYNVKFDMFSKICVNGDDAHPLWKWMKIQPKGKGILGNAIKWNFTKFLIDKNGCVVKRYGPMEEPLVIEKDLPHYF
Glutathione peroxidase 1 (Homo sapiens), sequence (P07203 whole entry, looked up): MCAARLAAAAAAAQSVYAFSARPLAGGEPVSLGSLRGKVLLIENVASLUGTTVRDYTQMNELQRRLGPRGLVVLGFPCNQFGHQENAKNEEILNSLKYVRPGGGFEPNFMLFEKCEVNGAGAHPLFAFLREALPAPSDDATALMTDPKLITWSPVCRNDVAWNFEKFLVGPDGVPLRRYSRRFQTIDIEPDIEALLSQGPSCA

In the case of `O=C(O)CCCCC1CCSS1` (stereo unspecified), the compound was called inactive in assay [1]. Further, in assay [2], the Potency was 11.4 µM (active). Besides, in assay [3], the Potency entry is “inactive”.

As to `OCc1ccc(Cl)cc1Cl`, in assay [1], the call was inactive. Besides, the Potency result in assay [2] and in assay [3] was “inactive” in each case.

For `CCN[C@H]1CN(CCCOC)S(=O)(=O)c2sc(S(N)(=O)=O)cc21`, the compound was called inactive in assay [1]. Moreover, the Potency entry in assay [2] and in assay [3] was “inactive” in each case.

Turning to `CCCCCCCCCCOc1cc2c(=O)c(C(=O)OCC)c[nH]c2cc1OCC`, in assay [2], the activity, negative = inhibition is -3.55% [at 4.49 µM].

For the compound `CC(=O)NCc1c(I)c(NC(C)=O)c(I)c(C(=O)O)c1I`, the Potency entry in assay [2] and in assay [3] was “inactive” in each case.

As to `CCN1CC(CCN2CCOCC2)C(c2ccccc2)(c2ccccc2)C1=O` (stereo unspecified), the Potency entry in assay [2] and in assay [3] was “inactive” in each case.

For the compound `COc1ccc(C(=O)NCc2ccc(OCCN(C)C)cc2)cc1OC`, the Potency result in assay [2] and in assay [3] was “inactive” in each case.

Turning to `Cc1c(I)c(=O)n(-c2ccccc2)n1C`, the Potency result in assay [2] and in assay [3] was “inactive” each time.

With `CC1(C)S[C@@H]2[C@H](NC(=O)C(C(=O)O)c3ccccc3)C(=O)N2[C@H]1C(=O)O` (stereo partly specified), the Potency entry in assay [2] and in assay [3] was “inactive” each time.

As for `CC[N+](CC)(CC(=O)Nc1c(C)cccc1C)Cc1ccccc1`, the Potency entry in assay [2] and in assay [3] was “inactive” throughout.

With `CC(=O)N(CC(O)CO)c1c(I)c(C(=O)NCC(O)CO)c(I)c(C(=O)NCC(O)CO)c1I` (stereo unspecified), the Potency result in assay [2] and in assay [3] was “inactive” throughout.

For the compound `Cc1ccccc1N=Nc1ccc(N=Nc2c(O)ccc3ccccc23)c(C)c1`, the Potency entry in assay [2] and in assay [3] was “inactive” throughout.

On to `C1CCN2C[C@@H]3C[C@@H](CN4CCCC[C@@H]34)[C@H]2C1`, for which the Potency entry in assay [2] and in assay [3] was “inactive” each time.

As to `OCCN1C[C@H](O)[C@@H](O)[C@H](O)[C@H]1CO`, the Potency result in assay [2] and in assay [3] was “inactive” throughout.

Turning to `O[C@@H]1CO[C@H]2[C@@H]1OC[C@@H]2O`, the Potency entry in assay [2] and in assay [3] was “inactive” in each case.

Regarding `CN1C(=O)CC(c2ccccc2)C1=O` (stereo unspecified), the Potency result in assay [2] and in assay [3] was “inactive” in each case.

For `CCCCCCCCCCC(CO)CCCCCCCC` (stereo unspecified), the Potency result in assay [2] and in assay [3] was “inactive” throughout.

For `Cc1onc(-c2ccccc2)c1-c1ccc(S(N)(=O)=O)cc1`, the Potency entry in assay [2] and in assay [3] was “inactive” throughout.

On to `Cc1cccc(C)c1NC(=O)CC12CCCN1CCC2`, for which the Potency result in assay [2] and in assay [3] was “inactive” each time.

As to `CCCNC(C)(C)COC(=O)c1ccccc1`, the Potency entry in assay [2] and in assay [3] was “inactive” each time.

For `COc1ccc(-c2cc(=O)c3c(O)cc(O[C@@H]4O[C@H](CO[C@@H]5O[C@@H](C)[C@H](O)[C@@H](O)[C@H]5O)[C@@H](O)[C@H](O)[C@H]4O)cc3o2)cc1O`, the Potency result in assay [2] and in assay [3] was “inactive” each time.

On to `O=C(NCC(O)CO)c1c(I)c(C(=O)NCC(O)CO)c(I)c(N(CCO)C(=O)CO)c1I` (stereo unspecified), for which the Potency result in assay [2] and in assay [3] was “inactive” each time.

Turning to `COCC(=O)Nc1c(I)c(C(=O)NCC(O)CO)c(I)c(C(=O)N(C)CC(O)CO)c1I` (stereo unspecified), the Potency entry in assay [2] and in assay [3] was “inactive” in each case.

Regarding `CN[C@@H]1[C@H](O)[C@H](NC)[C@H]2O[C@@]3(O)C(=O)C[C@@H](C)O[C@H]3O[C@@H]2[C@H]1O`, the Potency result in assay [2] and in assay [3] was “inactive” throughout.

`C=CCNC(N)=S`: the Potency entry in assay [2] and in assay [3] was “inactive” in each case.

In the case of `CC(=O)N[C@@H](Cc1ccc(O)cc1)C(=O)O`, the Potency entry in assay [2] and in assay [3] was “inactive” each time.

As to `CC(=O)NS(=O)(=O)c1ccc(N)cc1`, the Potency result in assay [2] and in assay [3] was “inactive” each time.

`CN(C(=O)c1c(O)c2ccccc2n(C)c1=O)c1ccccc1`: the Potency result in assay [2] and in assay [3] was “inactive” each time.

Consider `CC(C(=O)O)c1ccc2c(c1)Cc1cccnc1O2` (stereo unspecified), for which the Potency result in assay [2] and in assay [3] was “inactive” each time.

On to `CC(=O)OCC(COC(C)=O)OC(C)=O`, for which the Potency result in assay [2] and in assay [3] was “inactive” in each case.

With `Cc1c(C)c2c(c(C)c1OC(=O)c1cccnc1)CC[C@@](C)(CCC[C@H](C)CCC[C@H](C)CCCC(C)C)O2`, the Potency result in assay [2] and in assay [3] was “inactive” in each case.

For the compound `CN/C(=C\[N+](=O)[O-])NCCSCc1csc(CN(C)C)n1`, the Potency entry in assay [2] and in assay [3] was “inactive” throughout.

With `Cc1cc(OI)c(C(C)C)cc1-c1cc(C(C)C)c(OI)cc1C`, the Potency result in assay [2] and in assay [3] was “inactive” in each case.

On to `CC1(C)S[C@@H]2[C@H](N=CN3CCCCCC3)C(=O)N2[C@H]1C(=O)O`, for which the Potency entry in assay [2] and in assay [3] was “inactive” throughout.

`COc1ccccc1OCC(O)CO` (stereo unspecified): the Potency entry in assay [2] and in assay [3] was “inactive” in each case.

As to `OC[C@@H](O)[C@@H](O)[C@H](O)[C@H](O)CO`, the Potency result in assay [2] and in assay [3] was “inactive” throughout.

Regarding `Cc1ccsc1/C=C/C1=NCCCN1C`, the Potency result in assay [2] and in assay [3] was “inactive” each time.

Consider `CC(C)C[C@@H](N)C(=O)O`, for which the Potency result in assay [2] and in assay [3] was “inactive” each time.

As to `NC(=O)CC[C@@H](N)C(=O)O`, the Potency entry in assay [2] and in assay [3] was “inactive” each time.

Turning to `CC(=O)OCC(=O)[C@@]1(O)CC[C@H]2[C@@H]3CCC4=CC(=O)C=C[C@]4(C)[C@@]3(F)[C@@H](O)C[C@@]21C`, the Potency result in assay [2] and in assay [3] was “inactive” each time.

Consider `CCS(=O)(=O)CCn1c([N+](=O)[O-])cnc1C`, for which the Potency result in assay [2] and in assay [3] was “inactive” each time.

For `Cc1cc(C)c(NC(=O)CN(CC(=O)O)CC(=O)O)c(C)c1Br`, the Potency result in assay [2] and in assay [3] was “inactive” in each case.

With `CCCCOC(=O)c1ccc(N)cc1`, the Potency entry in assay [2] and in assay [3] was “inactive” throughout.

As to `NCC1CCC(C(=O)Oc2ccc(CCC(=O)O)cc2)CC1` (stereo unspecified), the Potency result in assay [2] and in assay [3] was “inactive” in each case.

On to `Cc1cc(C)nc(NS(=O)(=O)c2ccc(N)cc2)n1`, for which the Potency result in assay [2] and in assay [3] was “inactive” throughout.

`CC[C@H](C)[C@H](N)C(=O)O`: the Potency result in assay [2] and in assay [3] was “inactive” in each case.

With `C/C=C1\[C@H]2C=C(C)C[C@]1(N)c1ccc(=O)[nH]c1C2`, the Potency result in assay [2] and in assay [3] was “inactive” throughout.

With `NS(=O)(=O)c1cc2c(cc1C(F)(F)F)NCNS2(=O)=O`, the Potency result in assay [2] and in assay [3] was “inactive” in each case.

On to `CC(C)(C)NCC(O)COc1cccc2c1CCC(=O)N2` (stereo unspecified), for which the Potency entry in assay [2] and in assay [3] was “inactive” throughout.

Turning to `Cc1ccsc1C(=CCCN1CCC[C@@H](C(=O)O)C1)c1sccc1C`, the Potency entry in assay [2] and in assay [3] was “inactive” throughout.

For `C[C@@H](c1ncncc1F)C(O)(Cn1cncn1)c1ccc(F)cc1F` (stereo partly specified), the Potency result in assay [2] and in assay [3] was “inactive” each time.

For the compound `c1ccc2[nH]ccc2c1`, the Potency result in assay [2] and in assay [3] was “inactive” in each case.

Take `CN[C@@H]1[C@@H](O)[C@@H](O[C@@H]2[C@H](O)[C@H](O[C@H]3OC(CN)=CC[C@H]3N)[C@@H](N)C[C@H]2N)OCC1(C)O` (stereo partly specified): the Potency result in assay [2] and in assay [3] was “inactive” in each case.

Consider `CCCCCCCC(=O)OCC(COC(=O)CCCCCCC)OC(=O)CCCCCCC`, for which the Potency result in assay [2] and in assay [3] was “inactive” throughout.

With `C[C@@H](N)C(=O)O`, the Potency entry in assay [2] and in assay [3] was “inactive” each time.

Turning to `COc1nccnc1NS(=O)(=O)c1ccc(N)cc1`, the Potency result in assay [2] and in assay [3] was “inactive” each time.

In the case of `C[C@@H]1O[C@@H](OC[C@H]2O[C@@H](Oc3c(-c4ccc(O)c(O)c4)oc4cc(O)cc(O)c4c3=O)[C@H](O)[C@@H](O)[C@@H]2O)[C@H](O)[C@H](O)[C@H]1O`, the Potency result in assay [2] and in assay [3] was “inactive” throughout.
